Assay results as given in PubChem BioAssay.
The other results are listed elsewhere or left out. The source made the active and inactive calls. Rule as the data show it, unless noted: active = activity above about 50%; inactive = the rest.

How the values were obtained:
[1] = biological target: Tumor necrosis factor receptor superfamily member 10B (Homo sapiens) (UniProt O14763); experiment: caspase-8 TRAIL sensitization, hit retest, confirmation, cell-based, NB7+caspase-8, with/without TRAIL, luminescence panel (AID 651596); conditions: NB7 neuroblastoma + caspase-8, TRAIL sensitization, luminescence viability, with TRAIL, mean of runs, at 10 µM, stronger effect = higher value
[2] = as above; conditions: NB7 neuroblastoma + caspase-8, without TRAIL, luminescence viability, without TRAIL, mean of runs, at 10 µM
[3] = biological target: 72 kDa type IV collagenase (Homo sapiens) (UniProt P08253); experiment: MMP-2 protease inhibition counter-screen, confirmation, counter-screen for CSN deneddylation inhibitor project, biochemical, fluorescence, single concentration (AID 720655;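 active = corrected plate-normalized z-score of 5 or more, or -5 or less, or inhibition of 15% or more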;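 also: plate controls were DMSO wells with enzyme for no effect and buffer wells lacking MMP-2 for full effect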); conditions: recombinant MMP-2, FRET substrate fluorescence, 60 min; at 16.6 µM
[4] = biological target: Prothrombin (Bos taurus) (UniProt P00735); experiment: bovine thrombin inhibition counter-screen, confirmation, counter-screen for CSN deneddylation inhibitor project, biochemical, fluorescence polarization, single concentration (AID 720656;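 active = inhibition at or above a set limit, with a fluorescence interference ratio between 0.5 and a set maximum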); conditions: bovine thrombin cleavage of Ub4-pepOG, at 16.6 µM, stronger effect = higher value
[5] = biological target: Tumor necrosis factor receptor superfamily member 10B (Homo sapiens) (UniProt O14763); experiment: TRAIL sensitizers in caspase-8 expressing neuroblastoma cells, dose response, NB7 cells plus caspase-8, luminescence, panel (AID 652002); conditions: NB7 neuroblastoma +caspase-8, TRAIL sensitization, luminescence viability, NB7+Caspase-8, with TRAIL, run 1; at 12.5 µM (top of the series)
[6] = biological target: Tumor necrosis factor receptor superfamily member 10B (Homo sapiens) (UniProt O14763); experiment: as above; conditions: NB7 neuroblastoma +caspase-8, TRAIL sensitization, luminescence viability, NB7+Caspase-8, with TRAIL, run 2; at 12.5 µM (top of the series)
[7] = as above; conditions: NB7 neuroblastoma +caspase-8, no TRAIL, compound-alone cytotoxicity counter-screen, luminescence viability, NB7+Caspase-8, run 1; at 12.5 µM (top of the series)
[8] = as above; conditions: NB7 neuroblastoma +caspase-8, no TRAIL, compound-alone cytotoxicity counter-screen, luminescence viability, NB7+Caspase-8, run 2; at 12.5 µM (top of the series)

Tumor necrosis factor receptor superfamily member 10B (Homo sapiens), sequence (O14763 whole entry, looked up): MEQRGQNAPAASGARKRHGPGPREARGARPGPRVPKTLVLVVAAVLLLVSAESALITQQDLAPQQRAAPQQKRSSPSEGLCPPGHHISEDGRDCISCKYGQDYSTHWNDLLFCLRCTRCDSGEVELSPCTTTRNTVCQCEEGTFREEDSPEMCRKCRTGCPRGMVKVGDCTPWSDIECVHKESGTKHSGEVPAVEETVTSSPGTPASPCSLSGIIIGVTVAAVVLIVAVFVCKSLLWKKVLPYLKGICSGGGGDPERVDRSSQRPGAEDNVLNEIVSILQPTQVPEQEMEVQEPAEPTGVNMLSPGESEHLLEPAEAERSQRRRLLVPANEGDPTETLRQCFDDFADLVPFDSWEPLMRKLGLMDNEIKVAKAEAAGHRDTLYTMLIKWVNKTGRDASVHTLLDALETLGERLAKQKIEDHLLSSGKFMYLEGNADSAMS
Prothrombin (Bos taurus), sequence (P00735 whole entry, looked up): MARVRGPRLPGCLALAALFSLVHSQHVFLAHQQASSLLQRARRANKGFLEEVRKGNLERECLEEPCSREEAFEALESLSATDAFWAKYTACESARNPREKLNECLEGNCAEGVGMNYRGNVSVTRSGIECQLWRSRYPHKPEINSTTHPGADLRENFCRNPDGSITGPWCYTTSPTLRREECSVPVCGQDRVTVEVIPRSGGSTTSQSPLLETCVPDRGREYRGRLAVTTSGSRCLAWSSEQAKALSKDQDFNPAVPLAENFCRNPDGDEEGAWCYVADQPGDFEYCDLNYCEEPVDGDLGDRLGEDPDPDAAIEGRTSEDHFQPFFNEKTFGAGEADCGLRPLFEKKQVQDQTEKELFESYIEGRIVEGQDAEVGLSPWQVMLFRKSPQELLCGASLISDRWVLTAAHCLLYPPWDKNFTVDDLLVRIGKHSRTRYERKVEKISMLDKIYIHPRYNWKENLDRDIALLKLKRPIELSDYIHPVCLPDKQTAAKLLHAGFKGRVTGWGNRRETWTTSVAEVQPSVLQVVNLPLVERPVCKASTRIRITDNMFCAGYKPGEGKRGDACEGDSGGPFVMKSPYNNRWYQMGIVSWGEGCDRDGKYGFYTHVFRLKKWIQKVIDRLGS
72 kDa type IV collagenase (Homo sapiens), sequence (P08253 whole entry, looked up): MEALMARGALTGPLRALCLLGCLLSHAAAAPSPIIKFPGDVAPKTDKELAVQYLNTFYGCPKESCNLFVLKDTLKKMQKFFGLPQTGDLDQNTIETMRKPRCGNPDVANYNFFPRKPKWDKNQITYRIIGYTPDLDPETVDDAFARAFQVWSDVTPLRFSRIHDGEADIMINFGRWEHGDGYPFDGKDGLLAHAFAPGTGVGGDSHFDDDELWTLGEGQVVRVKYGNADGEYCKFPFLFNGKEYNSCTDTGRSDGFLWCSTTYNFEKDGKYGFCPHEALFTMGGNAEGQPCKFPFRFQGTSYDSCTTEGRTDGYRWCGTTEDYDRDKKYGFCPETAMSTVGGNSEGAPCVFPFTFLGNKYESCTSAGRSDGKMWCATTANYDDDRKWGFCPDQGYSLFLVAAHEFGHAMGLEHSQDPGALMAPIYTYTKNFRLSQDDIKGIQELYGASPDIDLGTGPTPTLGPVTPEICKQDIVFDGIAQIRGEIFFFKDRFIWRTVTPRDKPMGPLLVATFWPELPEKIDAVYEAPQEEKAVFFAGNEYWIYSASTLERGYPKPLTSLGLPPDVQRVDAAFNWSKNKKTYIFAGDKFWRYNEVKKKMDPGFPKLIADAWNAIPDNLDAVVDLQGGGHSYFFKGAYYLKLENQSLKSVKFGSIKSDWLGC

CCOC(=O)[C@]12Cc3cc(Cl)ccc3[C@H]1N(CC(=O)OC)C(=O)c1ccccc12
activity [1]: 40.5%
activity [2]: 64%

Cc1ccc(-c2cc(-c3ccccc3)cc(-c3ccccc3)[n+]2-c2ccccc2)cc1
activity [1]: 96.6%
activity [2]: 87.8%

Nc1ncnc2c1ccn2[C@@H]1O[C@H](CO)[C@@H](O)[C@H]1O
activity [1]: 97.7%
activity [2]: 97.9%

CC1CCOC(=O)C=CC=CC(=O)OC2CC3OC4C5OC5(C)C(O)CC4(COC(=O)C1O)C2(C)C31CO1 (stereo not given)
activity [1]: 93.7%
activity [2]: 97.2%

CC(=O)OC1C(=O)OCC23CCC4(C)OC4C2OC2CC(OC(=O)C=CC=CC(=O)OCCC1C)C3(C)C21CO1 (stereo not given)
activity [1]: 89.6%
activity [2]: 92.9%

COc1ccc2nc(-c3ccc(CN4CCC(n5c(=O)[nH]c6ccccc65)CC4)cc3)c(-c3ccccc3)nc2c1
activity [1]: 39.8%
activity [2]: 24.9%

CC12CCC(O)CC1CCC1C2CCC2(C)C(C3=CC(=O)OC3)CCC12O (stereo not given)
activity [1]: 87.3%
activity [2]: 91.6%

CCOC(=O)C(=CNc1ccc(C(O)(C(=O)OCC)C(F)(F)F)cc1C)C(=O)OCC (stereo not given)
activity [1]: -5.97%
activity [2]: 6.08%

CCOC(=O)[C@]12Cc3cc(OC)ccc3[C@H]1N(C1CCCCC1)C(=O)c1cc(OC)ccc12
activity [1]: 57.6%
activity [2]: 75.7%

CCCCCN1C(=O)c2cc(OC)ccc2[C@@]2(C(=O)OCC)Cc3cc(Cl)ccc3[C@@H]12
activity [1]: 87.2%
activity [2]: 92.8%

Oc1ccc(-[n+]2c(-c3ccccc3)cc(-c3ccccc3)cc2-c2ccccc2)cc1
activity [1]: 90.3%
activity [2]: 59.6%

CCOC(=O)[C@]12Cc3cc(OC)ccc3[C@H]1N(C1CCCCC1)C(=O)c1ccccc12
activity [1]: 91.9%
activity [2]: 94.1%

C=CCn1c(O)c(C(CC)=NCc2cc(OC)cc(OC)c2)c(=O)[nH]c1=O
activity [1]: 46.4%
activity [2]: 37.5%

CC(C)N(C(=O)CCl)c1ccccc1
activity [1]: 98%
activity [2]: 98.3%

CC1CCC(C(C)C)C(OC(=O)Cn2c(COc3ccccc3)[n+](C)c3ccccc32)C1 (stereo not given)
activity [1]: 66.9%
activity [2]: 57.7%

CCOC(=O)[C@]12Cc3ccc(C)cc3[C@H]1N(C1CCCCC1)C(=O)c1cc(OC)ccc12
activity [1]: 97.5%
activity [2]: 98%

CN(C)C(=O)Oc1ccc(OCc2nc3ccccc3[nH]2)cc1
activity [1]: 75.7%
activity [2]: 78.1%

CC1=CC2OC3CC4OC(=O)C=CC=CC(=O)OCCC(C)C(O)C(=O)OCC2(CC1)C4(C)C31CO1 (stereo not given)
activity [1]: 75.6%
activity [2]: 80.9%

CNC(=O)O/N=C(\N)Cc1csc2ccc(Cl)cc12
activity [1]: 87.3%
activity [2]: 91.2%

Cc1ccc(NC(=O)CN2C(=O)CN=C(c3ccccc3)c3cc(Cl)ccc32)cc1
activity [1]: 78.1%
activity [2]: 85%

CCOC(=O)[C@]12Cc3cc(OC)ccc3[C@H]1N(C(C)C)C(=O)c1cc(OC)ccc12
activity [1]: 28%
activity [2]: 45%

CN(C)CC(C(=O)Cc1ccccc1)c1ccccc1 (stereo not given)
activity [1]: 37.9%
activity [2]: 96.3%

CCOC(=O)[C@]12Cc3cc(Cl)ccc3[C@H]1N(Cc1ccccc1)C(=O)c1cc(OC)ccc12
activity [1]: 91.9%
activity [2]: 97.9%

CC1=CC2OC3CC4OC(=O)C=CC=CC(C(C)O)OCC(O)C5(C)OC5C(=O)OCC2(CC1O)C4(C)C31CO1 (stereo not given)
activity [1]: 93%
activity [2]: 98.3%

C[C@]12CC[C@H]3C(CCC4(O)CC(O)CC[C@]34C=O)C1=CC[C@H]2c1ccc(=O)oc1 (stereo not given in full)
activity [1]: 70.2%
activity [2]: 55.2%

Clc1ccc(C[n+]2c(-c3ccccc3)cc(-c3ccccc3)cc2-c2ccccc2)cc1
activity [1]: 79.1%
activity [2]: 65.9%

CN(C)C(=O)O/N=C(\N)COc1ccc(C(C)(C)C)cc1
activity [1]: 96.8%
activity [2]: 98.2%

CCOC(=O)[C@]12Cc3cc(C)ccc3[C@H]1N(C(C)C)C(=O)c1ccccc12
activity [1]: 44.4%
activity [2]: 63.6%

CC1OC(OC2C=C3CCC4C(CCC5(C)C(c6ccc(=O)oc6)CCC45O)C3(C)CC2)C(O)C(OC2OC(CO)C(O)C(O)C2O)C1O (stereo not given)
activity [1]: 83.1%
activity [2]: 91.9%

CC12CCC3C(CCC4(O)CC(O)CCC34C=NO)C1(O)CCC2C1=COC(=O)C1 (stereo not given)
activity [1]: 91%
activity [2]: 92.7%

CC[C@H](C)[C@@H]1NC(=O)CNC(=O)c2csc(n2)[C@H](C(C)(C)O)OC(=O)C(C)(C)[C@H](CCCC(C)(Cl)Cl)OC(=O)c2csc1n2
activity [1]: 53.5%
activity [2]: 78.6%

COC(=O)C12OCC34C(CC5C(C)=C(O)C(=O)CC5(C)C3C(O)C1O)OC(=O)C(OC(=O)/C=C(\C)C(C)C)C24 (stereo not given)
activity [1]: 94.8%
activity [2]: 97.5%

C[C@]12CCC3C(CCC4=CC(O)CC[C@@]43/C=N/O)C1(O)CCC2C1=CC(=O)OC1 (stereo not given in full)
activity [1]: 87%
activity [2]: 92.3%

CCOC(=O)[C@]12Cc3c(cc(OC)c(OC)c3OC)[C@H]1N(C1CCCCC1)C(=O)c1ccccc12
activity [1]: 95.8%
activity [2]: 98%

COc1ccc(N2C(=O)/C(=C/c3ccco3)C(=O)NC2=S)cc1
inhibition [3]: 38.2% (active)
inhibition [4]: 24.5% (active)

COc1ccc(-n2nnnc2C(c2cc3ccccc3o2)N2CCC(n3c(=O)[nH]c4ccccc43)CC2)cc1 (stereo not given)
activity [1]: 69.4%
activity [2]: 62.5%

CNC(=O)Oc1ccc(-c2cn3cc(C)ccc3n2)cc1
activity [1]: 95.7%
activity [2]: 95.5%

CCOC(=O)[C@]12Cc3cc(Cl)ccc3[C@H]1N(C1CCCCC1)C(=O)c1ccccc12
activity [1]: 98.5%
activity [2]: 99.3%

CCOc1ccc(-c2c(C)n(-c3ccc(OCC)cc3)c3[n+]2CCCCC3)cc1
activity [1]: 61%
activity [2]: 63%

CCCCCN1C(=O)c2ccccc2[C@@]2(C(=O)OCC)Cc3cc(OC)ccc3[C@@H]12
activity [1]: 47.4%
activity [2]: 63%

O=c1[nH]c2ccccc2n1C1CCN(C(CCc2ccccc2)c2nnnn2Cc2ccccc2)CC1 (stereo not given)
activity [1]: 95.3%
activity [2]: 92.7%

CCOC(=O)[C@]12Cc3cc(C)ccc3[C@H]1N(C1CCCCC1)C(=O)c1ccccc12
activity [1]: 95.3%
activity [2]: 96.5%

O=c1[nH]c2ccccc2n1C1CCN(C(c2cc3ccccc3o2)c2nnnn2Cc2ccccc2)CC1 (stereo not given)
activity [1]: 73.2%
activity [2]: 75.7%

COC(=O)[C@@H]1[C@@H](C(=O)OC)C2(c3ccccc3-c3ccccc32)N(c2ccc(Cl)cc2)N1C#N
activity [1]: 96.8%
activity [2]: 99.2%

CCOC(=O)[C@]12Cc3cc4ccccc4cc3[C@H]1N(Cc1ccccc1)C(=O)c1ccccc12
activity [1]: 52.8%
activity [2]: 54.6%
activity, % sensitization [5]: 18.4%
activity, % sensitization [6]: 31.7%
activity, % sensitization [7]: 6.91%
activity, % sensitization [8]: 3.45%

CN(C)C(=O)Oc1ccc(-c2cn3cc(Cl)ccc3n2)cc1
activity [1]: 80%
activity [2]: 85.6%

CCCC1(CCC)C(=O)NC(=NCc2ccccc2)NC1=O
activity [1]: 51.6%
activity [2]: 20.8%
activity, % sensitization [5]: -11.1%
activity, % sensitization [6]: 5.29%
activity, % sensitization [7]: -4.21%
activity, % sensitization [8]: -22.9%

Cc1nc2cc(C(F)(F)F)ccc2n1C1CCN(Cc2nnnn2Cc2ccc3c(c2)OCO3)CC1
activity [1]: 53%
activity [2]: 54.3%

CC(=O)OC[C@]12CCC(C)=C[C@H]1O[C@@H]1[C@H](O)[C@@H](OC(C)=O)[C@@]2(C)[C@]12CO2
activity [1]: 95.1%
activity [2]: 97.4%

CNC(=O)Oc1ccc(-c2cn3cc(Cl)ccc3n2)cc1
activity [1]: 85.8%
activity [2]: 84.1%

Cc1ccccc1-[n+]1c(-c2ccccc2)cc(-c2ccccc2)cc1-c1ccccc1
activity [1]: 75.7%
activity [2]: 64.1%

COc1ccc(-[n+]2c(-c3ccccc3)cc(-c3ccc(C)cc3)cc2-c2ccccc2)cc1
activity [1]: 74.3%
activity [2]: 64.8%

Cc1cccc(C)c1-n1nnnc1C(CCc1ccccc1)N1CCC(n2c(=O)[nH]c3ccccc32)CC1 (stereo not given)
activity [1]: 90.2%
activity [2]: 82%

CC(C)CCn1c(=O)c(C(=O)Nc2ccccc2S(N)(=O)=O)c(O)c2ccccc21
activity [1]: 55.4%
activity [2]: 45.3%
activity, % sensitization [5]: -2.11%
activity, % sensitization [6]: -8.54%
activity, % sensitization [7]: -27.8%
activity, % sensitization [8]: -20%

CCOC(=O)[C@]12Cc3cc4ccccc4cc3[C@H]1N(Cc1ccccc1)C(=O)c1cc(OC)ccc12
activity [1]: 46.5%
activity [2]: 53.2%
activity, % sensitization [5]: 23.8%
activity, % sensitization [6]: 23.6%
activity, % sensitization [7]: 7.37%
activity, % sensitization [8]: 2.99%

NC(=O)c1cn(C2OC(CO)C(O)C2O)c2ncnc(N)c12 (stereo not given)
activity [1]: 56.3%
activity [2]: 81.3%

CCCOC(=O)c1ccc(-[n+]2c(-c3ccccc3)cc(-c3ccccc3)cc2-c2ccccc2)cc1
activity [1]: 74.7%
activity [2]: 68.3%
